The list is not random: actives were taken first. Their share in the collection is about 19%.
DT40 TDP1 no CPT: qHTS for Inhibitors of human tyrosyl-DNA phosphodiesterase 1 (TDP1): qHTS in cells in absence of CPT | DT40 Tdp1-/- hTDP1 cells, no CPT, ATP luminescence, 48 h | Potency, µM (doses to about 46.2 µM), most hits filed as inhibitors | 15% of 420,000 active | AID 686978, 2013; note: nearly all actives have a fitted effect of over 55% in size
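Luminescent ATP content (CellTiter-Glo) served as the growth readout. Knockout chicken DT40 cells expressing human TDP1 were exposed to compounds without camptothecin for a minimum 48 hr at 37 °C.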
ELG1 DNA repair: inhibitors of ELG1-dependent DNA repair in HEK293T cells | HEK293T ELG1-luciferase reporter, luminescence, 16 h; DNA damage induced by 5-fluorouridine | Potency, µM (top dose mostly 46.1 µM), most hits filed as inhibitors | 2.3% of 330,000 active; note: nearly all actives have a fitted effect of over 55% in size
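Overnight (16 hr) co-exposure of 2,000 cells/well to 5-fluorouridine and compound at 37 °C preceded detection. Luciferase was quantified via ONE-Glo luminescence; loss of signal denotes inhibition.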
Giardia kill: kills Giardia lamblia; Giardia lamblia trophozoite viability; activity change, % at 7.66 µM, hits read low; 0.15% of 340,000 active; in the data active = activity change below about -80%; inconclusive = between about -30% and that limit;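 note: parasites exposed to compound for two days anaerobically before the ATP read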
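Viability, read as ATP luminescence: trophozoites at 100 cells/well, compound added, 48 hrs anaerobic at 37 deg C, then 15-30 min room-temperature development before reading.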
TDP1 cell CPT: growth inhibition of DT40 Tdp1-/-;hTDP1 cells with camptothecin (screen for TDP1 inhibitors); Potency, µM (top dose mostly 46.2 µM), most hits filed as inhibitors; AID 686979; 12% of 420,000 active; chicken DT40 Tdp1-/-;hTDP1 cells + 20 nM CPT, ATP luminescence, 48 h; note: nearly all actives have a fitted effect of over 55% in size
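Cell growth measured by CellTiter-Glo luminescence after a minimum 48 h, 37 C compound exposure with 20 nM CPT in Tdp1-knockout DT40 cells stably expressing hTDP1, seeded 400/well; qHTS titration format.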
IL-1B inflam inh: inhibitors of inflammasome signaling (IL-1 beta secretion); 4.7% of 360,000 active; AID 743279; activity change, % at 57.5 µM; THP-1 LPS/ATP IL-1B secretion, AlphaLISA, 16 h; stronger effect = lower value; in the data active = activity change below about -50%; inconclusive = mostly about -30% to -49%
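Secreted IL-1B measured by AlphaLISA bead assay after 16 h compound exposure of THP-1 cells; compounds (final up to 57.5 uM) added 1 h before LPS (250 ng/mL) and ATP (1.25 mM) stimulation; lower signal means less secretion.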
TDP1 block: inhibitors of human tyrosyl-DNA phosphodiesterase TDP1 | recombinant TDP1, AlphaScreen DNA substrate cleavage | 0.28% of 350,000 active | Q9NUW8 | Potency, µM (top dose mostly 130 µM), hits mostly inhibitors; note: nearly all actives have a fitted effect of over 40% in size
Target sequence (Q9NUW8 whole entry, looked up): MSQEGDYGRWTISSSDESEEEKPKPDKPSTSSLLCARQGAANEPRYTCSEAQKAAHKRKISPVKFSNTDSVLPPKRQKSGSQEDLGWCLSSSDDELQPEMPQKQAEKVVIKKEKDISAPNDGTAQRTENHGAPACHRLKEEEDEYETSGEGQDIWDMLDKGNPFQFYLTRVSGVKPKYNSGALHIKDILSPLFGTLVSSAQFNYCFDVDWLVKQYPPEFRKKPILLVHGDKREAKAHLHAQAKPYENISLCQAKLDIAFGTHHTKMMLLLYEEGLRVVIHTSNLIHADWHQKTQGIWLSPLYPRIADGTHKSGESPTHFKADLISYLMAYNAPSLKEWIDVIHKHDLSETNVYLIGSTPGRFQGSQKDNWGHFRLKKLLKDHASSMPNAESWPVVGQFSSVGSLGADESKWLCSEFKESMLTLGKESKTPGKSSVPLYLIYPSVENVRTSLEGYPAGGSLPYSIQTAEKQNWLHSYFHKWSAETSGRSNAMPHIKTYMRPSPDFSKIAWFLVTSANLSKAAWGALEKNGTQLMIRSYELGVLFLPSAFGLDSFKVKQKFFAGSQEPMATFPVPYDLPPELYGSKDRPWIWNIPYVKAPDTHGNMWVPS
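Steps: enzyme plus compound, 15 min RT; add biotin/phosphotyrosine-FITC oligonucleotide (15 nM final), react 5 min; add donor/acceptor beads (10 ug/ml final), 10 min; read AlphaScreen. Tdp1 at 1 nM final.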
Large screens that a line does not name were inactive. Unless noted, calls come from the whole dose curve; as a rule, active = well fitted curve in the direction sought with a large enough effect; inconclusive = small, poorly fitted or top-dose-only effect, or another doubt; inactive = no such curve, though single readings can be large; an effect the other way counts as inactive or inconclusive.

COc1ccc(S(=O)(=O)NCC2CCCN(C(=O)CSC)C2)cc1 (stereo unspecified)	none (no result: TDP1 block)
CCOC(=O)c1sc2nc(CSc3ccccc3Cl)[nH]c(=O)c2c1C	DT40 TDP1 no CPT inconclusive, TDP1 cell CPT inconclusive
O=[N+]([O-])c1ccc(C2=Nn3c(Cn4nnc5ccccc54)nnc3SC2)cc1	DT40 TDP1 no CPT 16µM, ELG1 DNA repair inconclusive, TDP1 cell CPT 21µM (no result: TDP1 block)
COc1ccc(C)cc1N(C(=O)c1snc(C(N)=O)c1N)C(C(=O)NC1CCCC1)c1ccc(F)cc1 (stereo unspecified)	DT40 TDP1 no CPT 16µM, TDP1 cell CPT inconclusive
CCCc1cc(=O)[nH]c(Nc2ccccc2O)n1	none (no result: ELG1 DNA repair, Giardia kill, IL-1B inflam inh)
CC(C)CC1C(=O)N(Cc2cn(CC3CCCCC3)nn2)CCS(=O)(=O)N1Cc1ccc(-c2cccc(CO)c2)cc1 (stereo unspecified)	DT40 TDP1 no CPT 23µM, TDP1 cell CPT 21µM (no result: ELG1 DNA repair, Giardia kill, TDP1 block)
Cc1ccc(C)c(N2CCN(C(=O)C3CCN(c4nc5ccc(C)cc5[nH]4)CC3)CC2)c1	DT40 TDP1 no CPT 2.3µM, TDP1 cell CPT 4.1µM (no result: ELG1 DNA repair, Giardia kill, IL-1B inflam inh)
O=C1CCC(C(=O)N2CCC(CO)(Cc3ccc(Cl)cc3)CC2)=NN1	none
COc1cccc(C(=O)Nc2cccc(OCC(=O)c3ccccc3)c2)c1	DT40 TDP1 no CPT inconclusive, ELG1 DNA repair inconclusive, TDP1 cell CPT 23µM
CN1CCN(C(c2ccccn2)c2cc(Cl)c3cccnc3c2O)CC1 (stereo unspecified)	DT40 TDP1 no CPT 6.51µM, TDP1 cell CPT 6.51µM
Cc1nnc(SC(C)C(=O)Nc2ccc(Cl)cn2)n1Cc1ccccc1 (stereo unspecified)	DT40 TDP1 no CPT inconclusive, IL-1B inflam inh -60
CCn1c(C)nc2cc(C(=O)n3cc(C(=O)c4cc(F)ccc4O)cn3)ccc21	none (no result: DT40 TDP1 no CPT, Giardia kill, TDP1 cell CPT, IL-1B inflam inh)
Cc1ccccc1N1C(=O)C(Oc2ccc(Cl)cc2)C1CNC(C)(C)C (stereo unspecified)	DT40 TDP1 no CPT inconclusive, TDP1 cell CPT inconclusive, IL-1B inflam inh -55
O=C(NCC1CCCN1S(=O)(=O)c1cccs1)C(=O)Nc1ccccc1Cl (stereo unspecified)	DT40 TDP1 no CPT inconclusive, TDP1 cell CPT inconclusive
O=C(CNC(=O)c1ccc(F)cc1)N/N=C/c1cc(Br)ccc1OC(=O)/C=C/c1ccco1	DT40 TDP1 no CPT 2.6µM, ELG1 DNA repair inconclusive, TDP1 cell CPT 9.2µM (no result: TDP1 block)
C=C[C@@H]1c2ccccc2N(S(=O)(=O)c2ccc(C)cc2)[C@H](c2ccc(C(F)(F)F)cc2)C1(C#N)C#N	DT40 TDP1 no CPT 12µM, TDP1 cell CPT 23µM
COc1ccc(N2CCN(c3cc(C)nc4ccc(OC)cc34)CC2)cc1	DT40 TDP1 no CPT 23µM, ELG1 DNA repair 13µM, TDP1 cell CPT 15µM
CCCCN(C)C(=O)c1nc2ccccn2c1CN1CCSCC1	DT40 TDP1 no CPT inconclusive
CCOC(=O)c1ccc(N2CCN(c3ccc(F)cc3)CC2)c(NC(=O)Nc2ccc(CC)cc2)c1	none (no result: ELG1 DNA repair, Giardia kill, IL-1B inflam inh)
CC(=O)Nc1ccc(S(=O)(=O)NCc2ccc(C(=O)NCCCN3CCC(C)CC3)cc2)cc1	ELG1 DNA repair inconclusive
O=C(CNC(=O)c1ccccc1F)N/N=C/c1cc(Br)ccc1OC(=O)/C=C/c1ccco1	DT40 TDP1 no CPT 5.2µM, TDP1 cell CPT 3.7µM
O=C1CC2(CCCC2)CC(=O)N1CCCCNCC1COc2ccccc2O1 (stereo unspecified)	none (no result: ELG1 DNA repair, Giardia kill, IL-1B inflam inh)
Cc1c(NC(=S)NC(=O)c2sc3ccccc3c2Cl)cccc1C(=O)O	ELG1 DNA repair inconclusive
N=Nc1c(O)n(CC(=O)Nc2ccccc2)c2ccccc12	TDP1 cell CPT inconclusive
COc1ccccc1N1CCN(c2nc3ccc(C)cc3n3nnnc23)CC1	none (no result: ELG1 DNA repair, Giardia kill, IL-1B inflam inh)
